Screening results as filed in PubChem.
PLAP act = activates human placental alkaline phosphatase. P05187. purified PLAP enzyme, luminescent substrate read-out; stronger effect = higher value. activation fold at 20 µM. hit rate 1.2% among 96,000; in the data active = activation fold above about 2
CYP2C19 act = activators of human cytochrome P450 2C19 | P33261 | recombinant CYP2C19, luciferin-H EGE luminescence; stronger effect = higher value; 0 = fully inhibited enzyme, 1 = untreated enzyme | activation factor at 5 µM | 96,000 tested, under 10 active | AID 1025;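 active = activation factor of at least 2 at 5 µM in the primary screen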
Target sequence (P33261 whole entry, looked up): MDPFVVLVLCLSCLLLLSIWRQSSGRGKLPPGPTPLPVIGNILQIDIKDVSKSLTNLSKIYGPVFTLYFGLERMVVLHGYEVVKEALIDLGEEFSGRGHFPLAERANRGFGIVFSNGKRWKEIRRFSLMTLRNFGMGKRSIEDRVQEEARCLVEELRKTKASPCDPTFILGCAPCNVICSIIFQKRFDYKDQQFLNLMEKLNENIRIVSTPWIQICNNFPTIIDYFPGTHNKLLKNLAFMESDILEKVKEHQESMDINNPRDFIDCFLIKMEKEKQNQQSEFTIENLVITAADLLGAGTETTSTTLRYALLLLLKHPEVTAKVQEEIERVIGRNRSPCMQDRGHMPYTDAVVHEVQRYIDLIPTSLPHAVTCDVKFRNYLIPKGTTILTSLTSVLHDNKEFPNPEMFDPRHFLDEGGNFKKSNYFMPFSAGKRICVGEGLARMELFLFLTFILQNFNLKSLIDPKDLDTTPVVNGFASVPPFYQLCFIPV
CYP2C9 act = CYP2C9 (human) activation. activation factor at 5 µM. AID 1024. recombinant CYP2C9, luciferin-H conversion, luminescence; stronger effect = higher value; factor 1 = untreated enzyme, 0 = blocked. hit rate 1.4% among 96,000. P11712;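 active = activation factor of 2 or more for CYP2C9 at a 5 µM dose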
CYP2C19 inh = blocks human cytochrome P450 2C19. inhibition, % at 5 µM. CYP2C19 Supersomes, luciferin-H EGE luminescence, 30 min. P33261. AID 778. hit rate 21% among 96,000;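 active = CYP2C19 inhibition above a set limit at 5 µM in the primary screen, cut at about 50% in these data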
CYP2C9 inh = human CYP2C9 inhibition. CYP2C9 Supersomes, luciferin-H conversion, luminescence. inhibition, % at 5 µM. hit rate 20% among 96,000. AID 777;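 active = blocking of liver enzyme CYP2C9 beyond about 50% at 5 µM, limit read from the data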
Hits are given with their value. This is a sample that favours compounds with a hit; in the whole collection about 31% have one here.

How did Cc1ccc(NS(=O)(=O)c2ccccc2)c2c1CC(C)(C)O2 do in these assays?
PLAP act: inactive; CYP2C19 act: inactive; CYP2C9 act: 2; CYP2C19 inh: 65.7; CYP2C9 inh: inactive

What do the screens show for `CCN(CC)c1ccc(NC(=O)c2ccccc2F)cc1`?
PLAP act: inactive; CYP2C19 act: inactive; CYP2C9 act: 3; CYP2C19 inh: inactive; CYP2C9 inh: inactive

How did CCCNC(=O)CS(=O)Cc1nc(-c2cccc(OC)c2)oc1C (stereo not drawn) do in these assays?
PLAP act: inactive; CYP2C19 act: inactive; CYP2C9 act: inactive; CYP2C19 inh: inactive; CYP2C9 inh: inactive

Results for COc1ccc(N2CCN(C(=O)c3ccc(N4C(=O)NC5CC4(C)Oc4ccccc45)cc3)CC2)cc1 (stereo not drawn) ?
PLAP act: inactive; CYP2C19 act: inactive; CYP2C9 act: inactive; CYP2C19 inh: inactive; CYP2C9 inh: inactive

How did Cc1ccc(NC(=O)CN2C(=O)N/C(=C/c3ccco3)C2=O)cc1 do in these assays?
PLAP act: inactive; CYP2C19 act: inactive; CYP2C9 act: inactive; CYP2C19 inh: inactive; CYP2C9 inh: inactive

How did CCCCC1CC1C(=O)Nc1ccc(OC)c(OC)c1 (stereo not drawn) do in these assays?
PLAP act: inactive; CYP2C19 act: inactive; CYP2C9 act: inactive; CYP2C19 inh: 92; CYP2C9 inh: 59

Results for COc1cccc(NC(=O)c2ccc(S(=O)(=O)N3CCCCC3)cc2)c1 ?
PLAP act: inactive; CYP2C19 act: inactive; CYP2C9 act: inactive; CYP2C19 inh: inactive; CYP2C9 inh: inactive

How did CCOC(=O)c1sc(NC(=O)Cn2nnc3sc4c(c3c2=O)CCCC4)nc1C do in these assays?
PLAP act: inactive; CYP2C19 act: inactive; CYP2C9 act: inactive; CYP2C19 inh: inactive; CYP2C9 inh: 55.0

Results for COc1cc(C(=O)OCC(=O)NCc2ccccc2)cc(NC(=O)c2ccco2)c1OC ?
PLAP act: inactive; CYP2C19 act: inactive; CYP2C9 act: inactive; CYP2C19 inh: inactive; CYP2C9 inh: inactive

What do the screens show for `CCc1nc(N)c(C#N)c(-c2ccccc2OC)c1C`?
PLAP act: inactive; CYP2C19 act: inactive; CYP2C9 act: inactive; CYP2C19 inh: 70; CYP2C9 inh: inactive

Results for C=CCSc1nnc(-c2ccccc2N=Cc2c(C)[nH]n(-c3ccccc3)c2=O)c(=O)[nH]1 ?
PLAP act: 2.2; CYP2C19 act: inactive; CYP2C9 act: inactive; CYP2C19 inh: inactive; CYP2C9 inh: 99

How did CCn1cc(C(=O)NCc2ccco2)c(=O)c2cc(S(=O)(=O)N3CCCCCC3)ccc21 do in these assays?
PLAP act: inactive; CYP2C19 act: inactive; CYP2C9 act: inactive; CYP2C19 inh: inactive; CYP2C9 inh: 86

Results for CC(=O)N(C)c1ccc(NS(=O)(=O)Cc2ccccc2)cc1 ?
PLAP act: inactive; CYP2C19 act: inactive; CYP2C9 act: inactive; CYP2C19 inh: inactive; CYP2C9 inh: inactive

What do the screens show for `O=C(COC(=O)c1ccccn1)c1ccc(Br)cc1`?
PLAP act: inactive; CYP2C19 act: inactive; CYP2C9 act: inactive; CYP2C19 inh: 57; CYP2C9 inh: inactive

What do the screens show for `O=C(CSc1cccc2cccnc12)OCC(=O)c1ccccc1`?
PLAP act: inactive; CYP2C19 act: inactive; CYP2C9 act: 2.6; CYP2C19 inh: inactive; CYP2C9 inh: inactive

How did N#CCCCSc1nnc(-c2ccccn2)o1 do in these assays?
PLAP act: inactive; CYP2C19 act: inactive; CYP2C9 act: inactive; CYP2C19 inh: inactive; CYP2C9 inh: inactive

Results for Cc1cccc(-c2noc(CCC(=O)Nc3ccccc3)n2)c1 ?
PLAP act: inactive; CYP2C19 act: inactive; CYP2C9 act: inactive; CYP2C19 inh: 92.5; CYP2C9 inh: 75.0

What do the screens show for `O=S1(=O)c2ccccc2N=NN1Cc1ccc(Cl)cc1`?
PLAP act: inactive; CYP2C19 act: inactive; CYP2C9 act: inactive; CYP2C19 inh: 83.3; CYP2C9 inh: 68.3

How did Cc1cc(/C=C2\SC(=Nc3ccc(F)cc3)NC2=O)c(C)n1-c1ccc(S(N)(=O)=O)cc1 do in these assays?
PLAP act: inactive; CYP2C19 act: inactive; CYP2C9 act: inactive; CYP2C19 inh: inactive; CYP2C9 inh: inactive

What do the screens show for `COc1cc(CNC2CCCCCC2)cc(OC)c1`?
PLAP act: inactive; CYP2C19 act: inactive; CYP2C9 act: inactive; CYP2C19 inh: inactive; CYP2C9 inh: inactive

How did CCOC(=O)c1[nH]c2ccc(C)cc2c1N=CN(CC)CC do in these assays?
PLAP act: inactive; CYP2C19 act: inactive; CYP2C9 act: inactive; CYP2C19 inh: inactive; CYP2C9 inh: inactive

What do the screens show for `COc1ccc(-c2nnc(Nc3nc4c(OC)cccc4s3)o2)cc1`?
PLAP act: 2.3; CYP2C19 act: inactive; CYP2C9 act: inactive; CYP2C19 inh: inactive; CYP2C9 inh: inactive

How did CN1CCN(C(=O)c2ccccc2-c2nc(-c3ccccc3)no2)CC1 do in these assays?
PLAP act: inactive; CYP2C19 act: inactive; CYP2C9 act: inactive; CYP2C19 inh: inactive; CYP2C9 inh: 71

What do the screens show for `COc1ccc(OC)c(NC(=O)CSc2ncccc2C(=O)O)c1`?
PLAP act: inactive; CYP2C19 act: inactive; CYP2C9 act: inactive; CYP2C19 inh: inactive; CYP2C9 inh: inactive

What do the screens show for `COCCn1nnnc1C(C(C)C)N(Cc1ccccc1)Cc1cc2cc(OC)ccc2[nH]c1=O` (stereo not drawn)?
PLAP act: inactive; CYP2C19 act: inactive; CYP2C9 act: inactive; CYP2C19 inh: 77; CYP2C9 inh: 84

What do the screens show for `O=S(=O)(Nc1nc2ccccc2nc1NCCO)c1cccc(Cl)c1`?
PLAP act: inactive; CYP2C19 act: inactive; CYP2C9 act: inactive; CYP2C19 inh: inactive; CYP2C9 inh: 98.9

What do the screens show for `COc1cccc(C(=O)OCc2ccccc2C#N)c1O`?
PLAP act: inactive; CYP2C19 act: inactive; CYP2C9 act: inactive; CYP2C19 inh: 92; CYP2C9 inh: 76

Results for COC(=O)c1ccc(CSc2nnc(-c3c[nH]c4ccccc34)n2C)o1 ?
PLAP act: inactive; CYP2C19 act: inactive; CYP2C9 act: inactive; CYP2C19 inh: 93; CYP2C9 inh: 78

What do the screens show for `CC1CCCCC12NC(=O)N(CC(=O)c1ccc[nH]1)C2=O` (stereo not drawn)?
PLAP act: inactive; CYP2C19 act: inactive; CYP2C9 act: inactive; CYP2C19 inh: inactive; CYP2C9 inh: inactive

How did N#Cc1c(C(F)(F)F)cc(-c2cccc(Cl)c2)[nH]c1=O do in these assays?
PLAP act: inactive; CYP2C19 act: inactive; CYP2C9 act: inactive; CYP2C19 inh: inactive; CYP2C9 inh: 61

Results for O=C(CSc1ccc2c(c1)OCCO2)NCC1CCCO1 (stereo not drawn) ?
PLAP act: inactive; CYP2C19 act: inactive; CYP2C9 act: inactive; CYP2C19 inh: inactive; CYP2C9 inh: inactive

Results for CCc1cc2c(=O)c(Oc3ccccc3)c(C)oc2cc1O ?
PLAP act: inactive; CYP2C19 act: inactive; CYP2C9 act: inactive; CYP2C19 inh: inactive; CYP2C9 inh: inactive

Results for COc1cc(NC(=O)C2CC2)c(C(=O)O)cc1OC ?
PLAP act: inactive; CYP2C19 act: inactive; CYP2C9 act: inactive; CYP2C19 inh: inactive; CYP2C9 inh: inactive
